Binding signal data for one sequence are collected here from PMC7862700, “An all-to-all approach to the identification of sequence-specific readers for epigenetic DNA modifications on cytosine”.

Test in all cases: DAPPL (digital affinity profiling via proximity ligation, sequencing); 10 mM Tris-HCl pH 7.5, 50 mM NaCl, 1 mM DTT, 4% glycerol, room temperature, 30 min; GST-TFs on glutathione beads, 16-mer random dsDNA library, 0.1% formaldehyde crosslink after washing; high values mean tight binding
Experiment [1] concerns the target T1, FLI1 (Homo sapiens, UniProt Q01543 1-452).
T1 sequence: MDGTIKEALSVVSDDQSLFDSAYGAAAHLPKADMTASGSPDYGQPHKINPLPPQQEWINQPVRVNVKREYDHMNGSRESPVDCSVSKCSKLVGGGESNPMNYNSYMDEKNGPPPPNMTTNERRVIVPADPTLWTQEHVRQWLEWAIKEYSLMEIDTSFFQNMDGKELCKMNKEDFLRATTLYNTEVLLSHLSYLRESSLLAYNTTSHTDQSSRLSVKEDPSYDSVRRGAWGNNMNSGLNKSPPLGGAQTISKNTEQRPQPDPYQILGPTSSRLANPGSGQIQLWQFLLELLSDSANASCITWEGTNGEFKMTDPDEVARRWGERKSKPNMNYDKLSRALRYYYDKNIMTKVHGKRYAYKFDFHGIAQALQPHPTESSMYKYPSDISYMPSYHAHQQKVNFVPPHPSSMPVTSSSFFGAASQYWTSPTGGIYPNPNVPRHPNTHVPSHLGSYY
The settings on record: protein: recombinant; tags: N-terminal GST; dsDNA, one strand shown. In short, it runs like this: (§1)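 Beads coated with glutathione captured GST-fused human transcription factors that had been expressed in yeast, and the factors were then given DNA barcodes and pooled with a tag-only sample. The pools were incubated with 200 nmole of a random double-stranded 16-mer DNA library in Tris/NaCl/DTT/glycerol buffer for 30 min at room temperature, washed, crosslinked with 0.1% formaldehyde and proximity-ligated with BsaI/T4 ligase at 37 °C for 1 h. PCR amplification and Illumina NextSeq500 sequencing came last. Binding signal is each hexamer's read frequency for a factor divided by its frequency for the tag-only sample.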

The target of experiment [2] is T2, ELK1 (Homo sapiens, UniProt P19419 1-428).
T2 sequence: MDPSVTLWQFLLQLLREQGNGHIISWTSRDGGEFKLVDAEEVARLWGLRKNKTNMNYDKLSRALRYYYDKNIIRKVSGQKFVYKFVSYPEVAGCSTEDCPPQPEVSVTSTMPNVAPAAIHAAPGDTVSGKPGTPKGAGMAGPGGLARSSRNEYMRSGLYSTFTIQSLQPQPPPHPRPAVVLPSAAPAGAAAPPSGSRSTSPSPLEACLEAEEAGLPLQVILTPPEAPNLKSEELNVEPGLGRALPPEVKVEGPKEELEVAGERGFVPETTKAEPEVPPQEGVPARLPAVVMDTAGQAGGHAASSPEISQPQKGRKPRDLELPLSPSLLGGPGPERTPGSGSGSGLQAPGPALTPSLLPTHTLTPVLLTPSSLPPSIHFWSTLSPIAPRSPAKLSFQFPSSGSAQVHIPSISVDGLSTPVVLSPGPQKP
As to conditions: protein: recombinant; tags: N-terminal GST; dsDNA, one strand shown. The method, boiled down: as §1

In experiment [3] the target is T3, GABPA (Homo sapiens, UniProt Q06546 1-454).
T3 sequence: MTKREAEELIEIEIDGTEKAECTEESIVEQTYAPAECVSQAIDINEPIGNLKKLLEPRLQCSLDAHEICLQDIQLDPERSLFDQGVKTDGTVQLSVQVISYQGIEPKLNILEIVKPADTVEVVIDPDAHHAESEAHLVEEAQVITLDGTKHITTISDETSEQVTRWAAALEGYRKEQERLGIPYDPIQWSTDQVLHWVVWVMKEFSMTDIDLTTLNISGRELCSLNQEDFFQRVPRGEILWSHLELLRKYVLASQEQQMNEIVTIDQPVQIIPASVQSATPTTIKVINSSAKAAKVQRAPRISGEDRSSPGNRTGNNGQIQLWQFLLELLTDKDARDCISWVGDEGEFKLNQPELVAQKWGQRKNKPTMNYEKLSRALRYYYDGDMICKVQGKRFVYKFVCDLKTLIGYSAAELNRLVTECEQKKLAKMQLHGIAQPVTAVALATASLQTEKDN
As to conditions: protein: recombinant; tags: N-terminal GST; dsDNA, one strand shown. The method, boiled down: as §1

In experiment [4] the target is T4, ERG (Homo sapiens, UniProt P11308 1-479).
T4 sequence: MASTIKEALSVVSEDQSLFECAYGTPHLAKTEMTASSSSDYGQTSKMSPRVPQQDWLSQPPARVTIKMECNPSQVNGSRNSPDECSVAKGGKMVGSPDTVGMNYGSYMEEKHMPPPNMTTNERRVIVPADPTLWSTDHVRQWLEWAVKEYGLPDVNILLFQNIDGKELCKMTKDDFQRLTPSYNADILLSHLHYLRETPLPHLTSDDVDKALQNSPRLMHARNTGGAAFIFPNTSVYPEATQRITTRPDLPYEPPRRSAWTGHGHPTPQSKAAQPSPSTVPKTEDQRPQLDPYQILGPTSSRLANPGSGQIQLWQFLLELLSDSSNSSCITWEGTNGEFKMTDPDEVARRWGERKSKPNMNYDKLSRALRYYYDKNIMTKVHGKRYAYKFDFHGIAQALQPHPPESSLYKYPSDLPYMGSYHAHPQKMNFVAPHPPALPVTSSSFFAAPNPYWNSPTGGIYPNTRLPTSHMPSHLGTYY
The settings on record: protein: recombinant; tags: N-terminal GST; dsDNA, one strand shown. In short, it runs like this: as §1

In experiment [5] the target is ELF1 (Homo sapiens, UniProt P32519 1-619). As to conditions: protein: recombinant; tags: N-terminal GST; dsDNA, one strand shown. The method, boiled down:
as §1

Experiment [6] addresses T5, EHF (Homo sapiens, UniProt Q9NZC4 1-300).
T5 sequence: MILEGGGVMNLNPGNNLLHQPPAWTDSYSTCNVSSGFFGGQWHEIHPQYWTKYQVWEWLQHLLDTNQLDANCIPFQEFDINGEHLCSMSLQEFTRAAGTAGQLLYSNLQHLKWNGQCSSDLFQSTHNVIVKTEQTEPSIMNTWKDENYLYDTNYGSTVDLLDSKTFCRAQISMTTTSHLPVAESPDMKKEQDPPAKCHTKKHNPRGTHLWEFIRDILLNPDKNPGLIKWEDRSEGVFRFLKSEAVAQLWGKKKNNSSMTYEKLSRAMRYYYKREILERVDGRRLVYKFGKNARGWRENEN
The settings on record: protein: recombinant; tags: N-terminal GST; dsDNA, one strand shown. The method, boiled down: as §1

Experiment [7] deals with SPIB (Homo sapiens, UniProt Q01892 1-262). As to conditions: protein: recombinant; tags: N-terminal GST; dsDNA, one strand shown. In short, it runs like this: as §1
Sequence of SPIB (Q01892 whole entry): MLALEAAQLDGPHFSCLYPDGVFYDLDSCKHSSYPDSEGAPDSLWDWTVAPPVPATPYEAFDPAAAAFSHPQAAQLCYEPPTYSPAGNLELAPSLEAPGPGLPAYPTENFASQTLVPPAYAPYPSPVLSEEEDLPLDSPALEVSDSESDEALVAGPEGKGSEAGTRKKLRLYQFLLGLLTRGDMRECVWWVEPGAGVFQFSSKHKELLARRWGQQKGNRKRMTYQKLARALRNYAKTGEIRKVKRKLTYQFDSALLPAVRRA
The target of experiment [8] is T6, ELK3 (Homo sapiens, UniProt P41970 1-407).
T6 sequence: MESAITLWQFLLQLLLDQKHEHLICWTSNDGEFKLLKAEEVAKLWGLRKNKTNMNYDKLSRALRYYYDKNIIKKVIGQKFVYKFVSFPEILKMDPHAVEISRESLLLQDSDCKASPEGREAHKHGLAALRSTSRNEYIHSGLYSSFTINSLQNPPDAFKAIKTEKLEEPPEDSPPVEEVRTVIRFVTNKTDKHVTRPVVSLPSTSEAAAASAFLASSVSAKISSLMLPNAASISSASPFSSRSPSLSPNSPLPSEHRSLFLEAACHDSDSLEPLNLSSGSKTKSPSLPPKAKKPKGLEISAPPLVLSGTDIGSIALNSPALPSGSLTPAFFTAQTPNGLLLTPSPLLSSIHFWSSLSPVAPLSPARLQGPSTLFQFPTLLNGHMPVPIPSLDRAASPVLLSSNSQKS
As to conditions: protein: recombinant; tags: N-terminal GST; dsDNA, one strand shown. In short, it runs like this:
as §1

Experiment [9] concerns the target T7, FEV (Homo sapiens, UniProt Q99581 1-238).
T7 sequence: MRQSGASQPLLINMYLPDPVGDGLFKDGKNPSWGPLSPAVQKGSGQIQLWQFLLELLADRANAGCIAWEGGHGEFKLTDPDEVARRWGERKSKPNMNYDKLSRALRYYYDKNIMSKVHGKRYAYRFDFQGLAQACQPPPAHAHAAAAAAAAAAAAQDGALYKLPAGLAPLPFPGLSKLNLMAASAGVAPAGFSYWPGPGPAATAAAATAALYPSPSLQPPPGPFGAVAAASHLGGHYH
As to conditions: protein: recombinant; tags: N-terminal GST; dsDNA, one strand shown. In short, it runs like this: as §1

Experiment [10] concerns the target ETV5 (Homo sapiens, UniProt P41161 1-510). The settings on record: protein: recombinant; tags: N-terminal GST; dsDNA, one strand shown. The method, boiled down:
as §1

The target in experiment [11] is HSF1 (Homo sapiens, UniProt Q00613 1-529). The settings on record: protein: recombinant; tags: N-terminal GST; chain copies: 3; dsDNA, one strand shown. The method, boiled down:
as §1

The target of experiment [12] is T8, SPIC (Homo sapiens, UniProt Q8N5J4 1-248).
T8 sequence: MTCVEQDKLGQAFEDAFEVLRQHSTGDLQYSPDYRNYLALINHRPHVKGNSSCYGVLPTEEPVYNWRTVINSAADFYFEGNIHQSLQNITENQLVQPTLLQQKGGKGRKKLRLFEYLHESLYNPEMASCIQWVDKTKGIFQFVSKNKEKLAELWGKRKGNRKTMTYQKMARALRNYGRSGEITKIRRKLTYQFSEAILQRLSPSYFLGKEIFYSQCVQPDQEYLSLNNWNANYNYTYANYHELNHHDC
The settings on record: protein: recombinant; tags: N-terminal GST; dsDNA, one strand shown. In short, it runs like this: as §1

For experiment [13], the target named is T9, ELK4 (Homo sapiens, UniProt P28324-2 1-405).
T9 sequence: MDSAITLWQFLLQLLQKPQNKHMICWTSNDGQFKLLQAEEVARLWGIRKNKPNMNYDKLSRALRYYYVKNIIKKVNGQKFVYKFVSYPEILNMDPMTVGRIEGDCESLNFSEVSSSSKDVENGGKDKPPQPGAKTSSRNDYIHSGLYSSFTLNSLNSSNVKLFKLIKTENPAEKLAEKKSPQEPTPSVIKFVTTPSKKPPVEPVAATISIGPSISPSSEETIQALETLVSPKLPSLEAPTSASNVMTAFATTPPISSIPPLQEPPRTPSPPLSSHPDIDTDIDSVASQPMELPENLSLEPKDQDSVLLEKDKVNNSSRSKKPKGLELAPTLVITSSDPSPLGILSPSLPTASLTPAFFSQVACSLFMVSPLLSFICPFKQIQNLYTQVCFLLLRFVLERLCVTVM
The settings on record: protein: recombinant; tags: N-terminal GST; dsDNA, one strand shown. In short, it runs like this: as §1

In experiment [14] the target is T10, ETV2 (Homo sapiens, UniProt O00321 1-342).
T10 sequence: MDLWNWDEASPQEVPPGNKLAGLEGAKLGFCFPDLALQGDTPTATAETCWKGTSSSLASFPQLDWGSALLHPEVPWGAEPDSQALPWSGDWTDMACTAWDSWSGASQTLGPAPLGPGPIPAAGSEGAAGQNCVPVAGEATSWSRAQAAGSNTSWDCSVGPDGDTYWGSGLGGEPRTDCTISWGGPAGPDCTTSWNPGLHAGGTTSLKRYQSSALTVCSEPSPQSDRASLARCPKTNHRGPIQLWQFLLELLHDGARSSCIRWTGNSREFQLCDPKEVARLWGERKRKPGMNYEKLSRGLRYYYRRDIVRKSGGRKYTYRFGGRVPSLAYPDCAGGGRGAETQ
The settings on record: protein: recombinant; tags: N-terminal GST; dsDNA, one strand shown. The method, boiled down:
as §1

Experiment [15] concerns the target T11, ELF3 (Homo sapiens, UniProt P78545 1-371).
T11 sequence: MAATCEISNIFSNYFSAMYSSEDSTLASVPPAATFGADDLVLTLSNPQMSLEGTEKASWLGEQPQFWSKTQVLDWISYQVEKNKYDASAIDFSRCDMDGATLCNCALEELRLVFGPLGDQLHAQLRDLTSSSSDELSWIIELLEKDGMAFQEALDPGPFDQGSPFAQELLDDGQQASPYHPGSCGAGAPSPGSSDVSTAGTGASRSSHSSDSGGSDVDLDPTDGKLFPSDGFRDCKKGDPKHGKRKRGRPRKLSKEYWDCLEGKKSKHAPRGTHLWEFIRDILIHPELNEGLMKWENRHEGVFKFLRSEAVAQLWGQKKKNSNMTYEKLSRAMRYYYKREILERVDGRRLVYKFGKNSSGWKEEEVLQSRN
As to conditions: protein: recombinant; tags: N-terminal GST; dsDNA, one strand shown. In short, it runs like this: as §1

For experiment [16], the target named is ETV1 (Homo sapiens, UniProt P50549 1-477). The settings on record: protein: recombinant; tags: N-terminal GST; dsDNA, one strand shown. The method, boiled down: as §1
Sequence of ETV1 (P50549 whole entry): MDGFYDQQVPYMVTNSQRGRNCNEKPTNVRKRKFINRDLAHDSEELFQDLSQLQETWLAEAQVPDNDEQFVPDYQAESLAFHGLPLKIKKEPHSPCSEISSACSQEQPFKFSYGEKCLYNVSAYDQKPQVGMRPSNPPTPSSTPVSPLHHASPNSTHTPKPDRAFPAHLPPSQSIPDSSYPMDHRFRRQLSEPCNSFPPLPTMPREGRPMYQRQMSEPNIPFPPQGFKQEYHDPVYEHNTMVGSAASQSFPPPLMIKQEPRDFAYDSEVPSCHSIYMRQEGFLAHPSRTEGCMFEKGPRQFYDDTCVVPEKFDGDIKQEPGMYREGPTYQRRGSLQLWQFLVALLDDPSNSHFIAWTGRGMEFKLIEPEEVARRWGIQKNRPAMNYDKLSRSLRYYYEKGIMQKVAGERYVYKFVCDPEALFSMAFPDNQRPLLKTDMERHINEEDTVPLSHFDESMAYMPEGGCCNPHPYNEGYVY

Sequence of HSF1 (Q00613 whole entry): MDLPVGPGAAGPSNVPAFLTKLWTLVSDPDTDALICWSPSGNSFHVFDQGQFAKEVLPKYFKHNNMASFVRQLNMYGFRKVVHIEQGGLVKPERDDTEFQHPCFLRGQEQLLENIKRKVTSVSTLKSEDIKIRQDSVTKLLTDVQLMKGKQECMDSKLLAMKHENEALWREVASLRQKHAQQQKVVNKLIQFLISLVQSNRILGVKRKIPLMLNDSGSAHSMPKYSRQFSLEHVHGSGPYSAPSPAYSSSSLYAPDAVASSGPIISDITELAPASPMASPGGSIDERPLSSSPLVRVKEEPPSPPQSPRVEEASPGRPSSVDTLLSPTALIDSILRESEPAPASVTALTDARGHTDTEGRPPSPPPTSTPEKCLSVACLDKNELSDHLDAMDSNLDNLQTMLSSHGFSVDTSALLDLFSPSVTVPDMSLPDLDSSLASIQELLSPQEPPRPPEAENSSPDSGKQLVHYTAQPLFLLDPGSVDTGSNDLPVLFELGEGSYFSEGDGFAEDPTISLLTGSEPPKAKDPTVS
Sequence of ELF1 (P32519 whole entry): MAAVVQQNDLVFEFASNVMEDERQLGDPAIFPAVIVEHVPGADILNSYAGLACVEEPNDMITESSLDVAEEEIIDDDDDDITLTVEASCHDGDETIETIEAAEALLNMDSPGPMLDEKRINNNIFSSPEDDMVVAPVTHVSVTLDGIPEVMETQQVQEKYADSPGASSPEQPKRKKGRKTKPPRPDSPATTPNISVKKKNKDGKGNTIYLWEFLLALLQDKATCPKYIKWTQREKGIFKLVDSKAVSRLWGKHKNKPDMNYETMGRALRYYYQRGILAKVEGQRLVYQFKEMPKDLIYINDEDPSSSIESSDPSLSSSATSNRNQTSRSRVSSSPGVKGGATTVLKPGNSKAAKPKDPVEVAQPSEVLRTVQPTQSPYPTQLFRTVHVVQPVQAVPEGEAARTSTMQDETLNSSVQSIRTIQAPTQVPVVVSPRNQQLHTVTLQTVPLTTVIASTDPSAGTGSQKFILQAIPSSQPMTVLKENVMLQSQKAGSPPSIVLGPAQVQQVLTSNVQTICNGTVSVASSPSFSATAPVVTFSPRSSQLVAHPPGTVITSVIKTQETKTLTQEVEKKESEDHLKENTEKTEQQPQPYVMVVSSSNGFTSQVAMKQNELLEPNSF
Sequence of ETV5 (P41161 whole entry): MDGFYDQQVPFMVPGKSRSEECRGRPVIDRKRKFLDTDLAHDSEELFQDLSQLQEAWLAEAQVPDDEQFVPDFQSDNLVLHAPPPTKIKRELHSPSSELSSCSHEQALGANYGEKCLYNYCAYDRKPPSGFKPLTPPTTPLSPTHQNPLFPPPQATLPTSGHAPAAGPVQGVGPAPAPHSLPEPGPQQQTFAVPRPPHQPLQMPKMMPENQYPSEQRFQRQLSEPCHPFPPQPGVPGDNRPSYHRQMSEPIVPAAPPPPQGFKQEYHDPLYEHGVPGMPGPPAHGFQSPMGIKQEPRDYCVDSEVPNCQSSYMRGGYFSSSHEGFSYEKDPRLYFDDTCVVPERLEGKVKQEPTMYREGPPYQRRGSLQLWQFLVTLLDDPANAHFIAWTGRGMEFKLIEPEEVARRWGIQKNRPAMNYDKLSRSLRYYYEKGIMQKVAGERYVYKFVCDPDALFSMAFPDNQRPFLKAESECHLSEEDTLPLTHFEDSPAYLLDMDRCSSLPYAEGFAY

In the case of TCGCGC, the binding signal is 1.08 fold enrichment (6-mer frequency, TF over GST control) in experiment [1]; 1.04 fold enrichment (6-mer frequency, TF over GST control) in experiment [2]; 1.18 fold enrichment (6-mer frequency, TF over GST control) in [3]; 1.08 fold enrichment (6-mer frequency, TF over GST control) in experiment [4]; 1.07 fold enrichment (6-mer frequency, TF over GST control) in experiment [5]; 1.13 fold enrichment (6-mer frequency, TF over GST control) in [6]. For the same sequence, the binding signal in experiment [7] is 1.08 fold enrichment (6-mer frequency, TF over GST control); in [8], 1.03 fold enrichment (6-mer frequency, TF over GST control); in [9], 1.03 fold enrichment (6-mer frequency, TF over GST control); in experiment [10] it was 1.02 fold enrichment (6-mer frequency, TF over GST control); in experiment [11] it was 1.1 fold enrichment (6-mer frequency, TF over GST control); in experiment [12] it was 1.25 fold enrichment (6-mer frequency, TF over GST control). Moreover, the binding signal in [13] is 1.03 fold enrichment (6-mer frequency, TF over GST control); in experiment [14], 1.08 fold enrichment (6-mer frequency, TF over GST control); in experiment [15] it was 1.05 fold enrichment (6-mer frequency, TF over GST control); in experiment [16], 1.13 fold enrichment (6-mer frequency, TF over GST control).
